Results published in PubChem BioAssay AID488969 (Vanderbilt High Throughput Screening Facility, 2010).
In all, about 110,000 compounds were measured (“z-score”: median about -0.1, highest 2% from about 2 on). For the sample, the highest values were picked, then their nearest neighbours and some compounds at random. Activity calls are given as the source filed them.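 The calls were made as follows: active = z-score in the third read window above 3 or below -3; inactive = the rest.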

molecular target: Metabotropic glutamate receptor 8 (Rattus norvegicus) (UniProt P70579); assay: rat mGluR8 modulators via GIRK flux, primary screen, cell-based, thallium flux, HTS (AID 488969); settings: HEK293 rat mGluR8, GIRK (G protein-gated inwardly rectifying potassium channel) thallium flux, FluoZin2; at 10 µM; stronger effect = higher value; submaximal glutamate (EC20) added with thallium
Sequence (P70579 whole entry, looked up): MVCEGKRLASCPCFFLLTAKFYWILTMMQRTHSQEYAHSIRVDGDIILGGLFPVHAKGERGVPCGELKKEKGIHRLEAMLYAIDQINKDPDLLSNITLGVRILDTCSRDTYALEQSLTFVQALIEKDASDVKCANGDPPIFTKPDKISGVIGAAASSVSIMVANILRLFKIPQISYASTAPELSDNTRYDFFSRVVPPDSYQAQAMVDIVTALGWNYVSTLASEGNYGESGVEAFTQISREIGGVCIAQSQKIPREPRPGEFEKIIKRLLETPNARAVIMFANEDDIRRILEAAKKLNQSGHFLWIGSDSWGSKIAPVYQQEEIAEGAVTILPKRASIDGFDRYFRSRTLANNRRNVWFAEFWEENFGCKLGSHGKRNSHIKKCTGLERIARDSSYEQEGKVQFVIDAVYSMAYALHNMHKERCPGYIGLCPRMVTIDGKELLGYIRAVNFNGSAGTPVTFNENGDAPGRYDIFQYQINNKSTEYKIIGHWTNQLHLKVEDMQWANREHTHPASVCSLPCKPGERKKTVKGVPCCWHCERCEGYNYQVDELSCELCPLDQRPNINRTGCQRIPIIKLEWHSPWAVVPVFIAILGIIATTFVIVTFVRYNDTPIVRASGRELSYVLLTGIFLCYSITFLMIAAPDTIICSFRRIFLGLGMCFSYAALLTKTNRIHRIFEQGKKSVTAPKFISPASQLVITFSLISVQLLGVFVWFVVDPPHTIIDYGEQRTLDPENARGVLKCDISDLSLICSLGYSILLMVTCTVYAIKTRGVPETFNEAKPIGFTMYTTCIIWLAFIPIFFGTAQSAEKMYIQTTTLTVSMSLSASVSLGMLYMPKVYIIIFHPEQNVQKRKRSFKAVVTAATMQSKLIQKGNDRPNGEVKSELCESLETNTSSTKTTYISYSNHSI

Compound	z-score
Cc1ccc(-n2[nH]c(C)c(C=Nc3ccc(S(=O)(=O)Nc4nc(C)cc(C)n4)cc3)c2=O)c(C)c1	-0.0925
Oc1cccc(/C=N/Nc2cc(N3CCOCC3)nc(N3CCOCC3)n2)c1	-0.242
O=C(NCc1ccco1)c1cnn2c(C(F)(F)F)cc(-c3ccccc3)nc12	-0.67
Cc1csc(NC(=O)CSc2ncc(-c3ccccc3)[nH]2)n1	0.148
CC(C)c1cc(-c2n[nH]c(=S)n2Cc2ccccc2)cs1	1.35
S=c1[nH]nc(-c2ccco2)n1/N=C/c1cccs1	-0.0217
CCOC(=O)c1cc2c(ccn2C)n1CC(=O)N(Cc1ccccc1)c1ccc(F)cc1	1.2
CCC(=O)N1CCN(c2nc3ccccc3s2)CC1	-0.0557
OCCCc1nc2n(n1)C(c1ccccc1)C=C(c1ccccc1)N2 (stereo not drawn)	-0.449
COc1nc(-c2ccccc2)cc(-c2ccc(OC)c(OC)c2)n1	-0.612
CCCC(=O)Nc1cc(=O)n(C)c(=O)n1C	-0.309
COc1cc(CNCCO)cc(Br)c1OCc1ccccc1Cl	1.32
CCCCN(C)C(=S)Nc1ccc(Oc2ccccc2)cc1	1.42
CC1c2c([nH]c3ccccc23)CCC1C(=O)O (stereo not drawn)	0.673
C=CCn1c(SCC(=O)c2cc(C)n(CCOC)c2C)nc2sc(C)c(C)c2c1=O	-0.255
O=C(NC(=S)N(CCc1ccccc1)CCc1ccccc1)c1ccco1	-1.87
COc1ccccc1OCCCCCc1c(C)n[nH]c1C	-0.151
Cc1cc2ccccc2c(=O)n1CC(=O)NCC1COc2ccccc2O1 (stereo not drawn)	0.0188
COc1ccc2cc(Br)ccc2c1CC(=O)NC1CC(C)(C)NC(C)(C)C1	3.91 (active)
Cc1nnc(NC(=O)c2ccco2)s1	3.93 (active)
Fc1ccc(NC(=S)NCc2ccccc2Cl)cc1	1.74
C/C(=N\NC(=S)NCCc1ccccc1)c1cccs1	3.65 (active)
C=CCNC(=O)NC(=S)c1ccccc1	3.72 (active)
CCCCOC(=O)Nc1ccc(C(N)=O)cc1	0.507
COc1ccc(C(=O)/C=C/c2cn(CN3CCN(C)CC3)c3ccccc23)cc1	-0.629
CCSc1nnc(NC(=O)C2CCN(S(=O)(=O)c3ccccc3C(F)(F)F)CC2)s1	-0.565
CCc1nnc(N/N=C/c2ccc(N3CCC(C)CC3)c([N+](=O)[O-])c2)n1N	-0.0832

Compound	z-score
Nn1c(SCc2cccc3ccccc23)nnc1-c1ccco1	0.217
O=C(NC(=S)N1CCN(c2ccc(F)cc2)CC1)C12CC3CC(CC(C3)C1)C2	2.89
CC(C)(C)NC(=O)CSc1nccn1Cc1ccccc1	0.488
CC(C)(C)c1ccc(CN2C3=NCCCN3c3ccccc32)cc1	4.19 (active)
C/C(=N\Nc1cc(-c2ccccc2)nc(-c2ccc(Br)cc2)n1)c1cccc(N)c1	-0.0597
COc1ccccc1NC(=O)CSc1nc(O)c(Cc2ccccc2)c(=O)[nH]1	0.381
CCCS(=O)(=O)N1CCC(C(=O)NCc2ccco2)CC1	0.18
Cc1ccc2occ(-c3nn[nH]n3)c(=O)c2c1	0.366
Cc1nn(C)c(C)c1S(=O)(=O)N(CC(=O)NCCCOC(C)C)c1ccc(C(C)C)cc1	-0.0899
COc1cccc(CNC(=O)C2CCN(Cc3cnn(-c4ccccc4)c3-n3cccc3)CC2)c1	2.66
COC(=O)COc1ccc(S(=O)(=O)Nc2ccc3c(c2)OCO3)cc1	-0.955
Cc1cc(C)c2nc(SCC(=O)NCCN3C(=O)CSC3=O)cc(C)c2c1	-0.238
CCCCCCc1cc2cc(C(=O)NCc3ccccc3)c(=N)oc2cc1O	0.891
COC(=O)c1ccccc1NC(=O)C1CC(=O)N(c2ccc(F)cc2)C1 (stereo not drawn)	2.15
Cc1ccc(/C=N/n2c(COc3ccccc3)n[nH]c2=S)s1	3.29 (active)
FC(F)(F)C1=CC(c2ccccc2)=NCCN1	-0.25
C=CCn1c(=N)c(C(=O)OCC)cc2c(=O)n3cccc(C)c3nc21	-0.017
Nc1nc(CSC(=S)N2CCOCC2)nc(Nc2ccc(F)cc2)n1	-0.0752
c1csc(-c2nnc(NC3CCCCC3)c3ccccc23)c1	-1.27
COc1cc2c(cc1NC(=O)COc1ccc3ccccc3c1)oc1ccccc12	-0.183
O=[N+]([O-])c1ccc(O)c(/C=N/n2cnc3ccccc32)c1	-0.812
CC(=O)Oc1ccc(N(C(C)=O)S(=O)(=O)c2cccs2)cc1	-0.202
CCOC(=O)c1c(CNCCN(CC)CC)n(C)c2cc(Br)c(OC)cc12	3.02 (active)
O=C(CSCCO)Nc1ccccc1	3.04 (active)
Cn1c(=O)c2c(ncn2CC(=O)Nc2ccccc2)n(C)c1=O	0.318
COc1ccc(Nc2nc(N)nc(CSc3nnc(N)s3)n2)cc1	-0.571
